In PubChem BioAssay AID1159580 (chemical genetic matrix, 2015):
About 2,000 (36%) of roughly 5,500 compounds were called active. Roughly 18% stayed inconclusive and do not appear here. No stated cut-off is given here; in the data, active means normalized growth mostly below about 0.91 (no sharp cut-off); inconclusive means no clear call, values can overlap the other calls; inactive means mostly above about 0.92. The list shows a part of the results.

Assay: chemical genetic growth profiling, strain panel (AID 1159580);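 further: tested at 20 µM; growth read once vehicle control cultures reached saturation at 30 °C; 1 = growth at the plate median or of vehicle wells; lower values mean less growth of the strain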
Conditions: growth OD

Measured: normalized growth

O=[N+]([O-])/N=C1/NCCN1Cc1ccc(Cl)cc1
inactive: S. cerevisiae deletion strains, locus YAL013W, strain DEP1, active compounds read low 0.994 | S. cerevisiae deletion strains, locus YBR021W, strain FUR4, active compounds read low 0.992 | S. cerevisiae deletion strains, locus YBR229C, strain ROT2, active compounds read low 0.968 | S. cerevisiae deletion strains, locus YCL029C, strain bik1, active compounds read low 0.99 | S. cerevisiae deletion strains, locus YDL035C, strain GPR1, active compounds read low 0.988 | S. cerevisiae deletion strains, locus YDL074C, strain BRE1, active compounds read low 1.05 | S. cerevisiae deletion strains, locus YDL101C, strain DUN1, active compounds read low 0.993 | S. cerevisiae deletion strains, locus YDL134C, strain PPH21, active compounds read low 0.984 | S. cerevisiae deletion strains, locus YDL185W, strain tfp1, active compounds read low 0.986 | S. cerevisiae deletion strains, locus YDL192W, strain arf1, active compounds read low 0.993 | S. cerevisiae deletion strains, locus YDR101C, strain arx1, active compounds read low 0.998 | S. cerevisiae deletion strains, locus YDR150W, strain NUM1, active compounds read low 1 | S. cerevisiae deletion strains, locus YDR162C, strain NBP2, active compounds read low 1.02 | S. cerevisiae deletion strains, locus YDR318W, strain mcm21, active compounds read low 0.984 | S. cerevisiae deletion strains, locus YDR388W, active compounds read low 0.994 | S. cerevisiae deletion strains, locus YDR502C, strain sam2, active compounds read low 0.988 | S. cerevisiae deletion strains, locus YEL061C, strain CIN8, active compounds read low 0.989 | S. cerevisiae deletion strains, locus YER110C, active compounds read low 0.986 | S. cerevisiae deletion strains, locus YER155C, strain BEM2, active compounds read low 1 | S. cerevisiae deletion strains, locus YER167W, strain BCK2, active compounds read low 0.988 | S. cerevisiae deletion strains, locus YGL078C, strain dbp3, active compounds read low 0.995 | S. cerevisiae deletion strains, locus YGL086W, strain mad1, active compounds read low 0.979 | S. cerevisiae deletion strains, locus YGL248W, strain PDE1, active compounds read low 0.979 | S. cerevisiae deletion strains, locus YGR078C, strain PAC10, active compounds read low 1.02 | S. cerevisiae deletion strains, locus YGR135W, strain pre9, active compounds read low 0.992 | S. cerevisiae deletion strains, locus YGR229C, strain SMI1, active compounds read low 1 | S. cerevisiae deletion strains, locus YGR252W, strain gcn5, active compounds read low 0.989 | S. cerevisiae deletion strains, locus YHR030C, strain SLT2, active compounds read low 0.963 | S. cerevisiae deletion strains, locus YHR079C, strain IRE1 (second series), active compounds read low 0.987 | S. cerevisiae deletion strains, locus YHR094C, strain hxt1, active compounds read low 0.996 | S. cerevisiae deletion strains, locus YHR129C, strain ARP1, active compounds read low 0.994 | S. cerevisiae deletion strains, locus YHR200W, strain rpn10, active compounds read low 0.988 | S. cerevisiae deletion strains, locus YIL066C, strain RNR3, active compounds read low 0.985 | S. cerevisiae deletion strains, locus YIL073C, strain SPO22, active compounds read low 0.995 | S. cerevisiae deletion strains, locus YIL125W, strain kgd1, active compounds read low 0.993 | S. cerevisiae deletion strains, locus YIR030C, strain dcg1, active compounds read low 0.988 | S. cerevisiae deletion strains, locus YJL095W, strain BCK1, active compounds read low 1.01 | S. cerevisiae deletion strains, locus YJL134W, strain LCB3, active compounds read low 0.987 | S. cerevisiae deletion strains, locus YJL168C, strain set2, active compounds read low 0.992 | S. cerevisiae deletion strains, locus YJL187C, strain SWE1 (second series), active compounds read low 0.985 | S. cerevisiae deletion strains, locus YJR043C, strain POL32, active compounds read low 1 | S. cerevisiae deletion strains, locus YJR075W, strain HOC1, active compounds read low 0.998 | S. cerevisiae deletion strains, locus YKL009W, strain mrt4, active compounds read low 1.01 | S. cerevisiae deletion strains, locus YKL068W, active compounds read low 0.991 | S. cerevisiae deletion strains, locus YKL085W, strain MDH1 (second series), active compounds read low 0.989 | S. cerevisiae deletion strains, locus YKL085W, strain MDH1, active compounds read low 0.989 | S. cerevisiae deletion strains, locus YKL190W, strain CNB1, active compounds read low 0.997 | S. cerevisiae deletion strains, locus YKR001C, strain vps1, active compounds read low 0.983 | S. cerevisiae deletion strains, locus YLR039C, strain RIC1, active compounds read low 1.01 | S. cerevisiae deletion strains, locus YLR058C, strain SHM2, active compounds read low 0.986 | S. cerevisiae deletion strains, locus YLR102C, strain apc9, active compounds read low 0.996 | S. cerevisiae deletion strains, locus YLR262C, strain YPT6, active compounds read low 1.02 | S. cerevisiae deletion strains, locus YLR268W, strain sec22, active compounds read low 0.995 | S. cerevisiae deletion strains, locus YLR330W, strain CHS5, active compounds read low 0.988 | S. cerevisiae deletion strains, locus YLR342W, strain FKS1 (second series), active compounds read low 0.965 | S. cerevisiae deletion strains, locus YLR371W, strain rom2, active compounds read low 0.987 | S. cerevisiae deletion strains, locus YLR418C, strain cdc73, active compounds read low 1 | S. cerevisiae deletion strains, locus YML016C, strain PPZ1, active compounds read low 0.999 | S. cerevisiae deletion strains, locus YML032C, strain rad52, active compounds read low 0.98 | S. cerevisiae deletion strains, locus YML124C, strain tub3, active compounds read low 0.985 | S. cerevisiae deletion strains, locus YMR078C, strain ctf18, active compounds read low 0.981 | S. cerevisiae deletion strains, locus YMR223W, strain ubp8, active compounds read low 0.993 | S. cerevisiae deletion strains, locus YMR263W, strain SAP30, active compounds read low 1 | S. cerevisiae deletion strains, locus YMR307W, strain GAS1, active compounds read low 1.03 | S. cerevisiae deletion strains, locus YNL067W, strain RPL9B, active compounds read low 1.01 | S. cerevisiae deletion strains, locus YNL128W, strain TEP1, active compounds read low 0.989 | S. cerevisiae deletion strains, locus YNL153C, strain GIM3, active compounds read low 1 | S. cerevisiae deletion strains, locus YNL233W, strain BNI4, active compounds read low 1 | S. cerevisiae deletion strains, locus YNL250W, strain rad50, active compounds read low 0.987 | S. cerevisiae deletion strains, locus YNL271C, strain bni1, active compounds read low 0.992 | S. cerevisiae deletion strains, locus YNL298W, strain CLA4, active compounds read low 0.989 | S. cerevisiae deletion strains, locus YNL307C, strain MCK1, active compounds read low 0.992 | S. cerevisiae deletion strains, locus YNL322C, strain KRE1, active compounds read low 0.992 | S. cerevisiae deletion strains, locus YNR052C, strain pop2, active compounds read low 0.975 | S. cerevisiae deletion strains, locus YOL006C, strain TOP1, active compounds read low 1.03 | S. cerevisiae deletion strains, locus YOL012C, strain htz1 0.909 | S. cerevisiae deletion strains, locus YOL147C, strain pex11, active compounds read low 0.991 | S. cerevisiae deletion strains, locus YOR061W, strain CKA2, active compounds read low 0.992 | S. cerevisiae deletion strains, locus YOR069W, strain VPS5, active compounds read low 0.97 | S. cerevisiae deletion strains, locus YOR136W, strain idh2, active compounds read low 0.992 | S. cerevisiae deletion strains, locus YOR144C, strain elg1, active compounds read low 0.994 | S. cerevisiae deletion strains, locus YOR184W, strain ser1, active compounds read low 0.998 | S. cerevisiae deletion strains, locus YOR316C, strain cot1, active compounds read low 0.989 | S. cerevisiae deletion strains, locus YPL055C, strain LGE1, active compounds read low 1.03 | S. cerevisiae deletion strains, locus YPL241C, strain CIN2, active compounds read low 0.997 | S. cerevisiae deletion strains, locus YPR119W, strain clb2, active compounds read low 0.987 | S. cerevisiae deletion strains, locus YPR141C, strain kar3, active compounds read low 0.988 | S. cerevisiae deletion strains, locus YPR163C, strain tif3, active compounds read low 0.982 | S. cerevisiae deletion strains, locus YPR167C, strain met16, active compounds read low 0.996 | S. cerevisiae deletion strains, strain wtn01, active compounds read low 0.983 | S. cerevisiae strains, strain wild type, active compounds read low 0.989
